# Hit rate of the full screen: of about 340,000 compounds, about 1,000 (0.29%) were called active. No stated cut-off is given here; in the data, inconclusive means inhibition above about 27% without an active follow-up result; inactive means below that. Not all results are given here. Measured potencies and affinities stand elsewhere.
# Assay: NS1A inhibition, H1N1 influenza, cell based functional assay (AID 504329)
# Conditions: percent inhibition, at 12.5 µM, hits give high values
row,SMILES,inhibition
1,Oc1cccc(Nc2c3ccccc3nc3ccccc23)c1,8.39% (inactive)
2,CCN(CC)CCn1c2ccccc2c2nc3ccccc3nc21,-13.6% (inactive)
3,Cc1ccccc1N1CCN(C2CCCN(C(=O)c3snnc3C)C2)CC1 (configuration not stated),-10.7% (inactive)
4,O=CC1=C(N2CCOCC2)/C(=C\c2ccccc2)CC1,-9.74% (inactive)
5,O=C1Nc2ccc(Br)cc2/C1=N\N=C\C1=C(N2CCOCC2)C(=C/c2ccccc2)/CC1,20.8% (inactive)
6,Cc1ccc(S(=O)(=O)CCC(=O)OCCOc2cccc(Br)c2)cc1,-115% (inactive)
7,Cc1cccc(OCCOC(=O)c2c(-c3ccccc3)noc2C)c1,-11.5% (inactive)
8,COc1ccc(S(=O)(=O)NCc2cccnc2)cc1NC(=O)c1ccccc1C,-8.44% (inactive)
9,CS(=O)(=O)N(CC(=O)Nc1ccccc1-c1ccccc1)c1ccc(F)cc1,1.39% (inactive)
10,O=C(Nc1cccc(Cl)c1)c1ccc(-n2cncn2)c([N+](=O)[O-])c1,2.4% (inactive)
11,CC(C(=O)OCC(=O)c1ccccc1)N1C(=O)c2ccccc2C1=O (configuration not stated),-4.62% (inactive)
12,CC(=O)c1cc2c(cc1NC(=O)C1CCC1)OCO2,10.9% (inactive)
13,Cn1c(=Nc2ccc(N3CCOCC3)cc2)ccc2ccccc21,-15.9% (inactive)
14,C/C(=N\N=c1/sc2ccccc2n1C)c1ccc(N2CCOCC2)cc1,-7.4% (inactive)
15,Cn1c(N)c(C(=O)CSc2nnc3n2CCCCC3)c(=O)n(C)c1=O,-13.2% (inactive)
16,CCOc1ccc(CNCCCSc2ncccn2)cc1,4.75% (inactive)
17,CCOC(=O)N1CCN(C(=O)c2ccc3nc(-c4ccccc4)c(-c4ccccc4)nc3c2)CC1,2.02% (inactive)
18,Cc1ccc(-c2csc(NC(=O)c3ccc([N+](=O)[O-])o3)n2)cc1,6.86% (inactive)
19,O=C(Nc1nc(-c2cccs2)cs1)c1ccc([N+](=O)[O-])o1,-3.14% (inactive)
20,O=C(Nc1nc(-c2ccccn2)cs1)c1cc2ccccc2o1,25.1% (inactive)
21,Cc1ccc(C(=O)Nc2nc(-c3cccnc3)cs2)o1,-17% (inactive)
22,COc1ccccc1C(=O)Nc1ccc2c(c1)n(C)c(=O)n2C,-3.88% (inactive)
23,CC(C)CN(C(=O)c1ccc(C(F)(F)F)cc1)c1c(N)n(CC(C)C)c(=O)[nH]c1=O,-4.85% (inactive)
24,CCCCNC(=S)Nc1ccc2nc(N3CCN(CC)CC3)cc(C)c2c1,9.06% (inactive)
25,COc1ccc(OCCCC(=O)Nc2ccc(OC)c(S(=O)(=O)N3CCOCC3)c2)cc1,-7.67% (inactive)

row,SMILES,inhibition
1,CNC(=O)c1ccc(Nc2nnc(C)c3ccccc23)cc1,-2.75% (inactive)
2,O=C1NCCN1CCN1C(=O)c2ccccc2NC1c1ccccc1 (configuration not stated),-24.1% (inactive)
3,CCn1c(/C=C2\C(=O)N(C(C)C)c3ccccc32)nc2ccccc2c1=O,-0.25% (inactive)
4,CC(C)N1C(=O)/C(=C/c2nc3ccccc3c(=O)n2-c2ccccc2)c2ccccc21,27.7% (inactive)
5,CC(C)Sc1cc(N2CCCC2)nc(-c2ccccc2)n1,-8.52% (inactive)
6,COc1ccc(CNC(=O)C2CCCN2C(=O)NC2CCCCC2)cc1 (configuration not stated),8.99% (inactive)
7,COc1ccc(S(N)(=O)=O)cc1N(C)S(=O)(=O)c1ccccc1,-8.33% (inactive)
8,NC1=NC(=Nc2cccc(S(N)(=O)=O)c2)c2ccccc21,-7.83% (inactive)
9,O=CN1CCc2scc[n+]2-c2ccccc21,-18.5% (inactive)
10,COc1ccccc1NC(=S)Nc1ccccn1,-3.02% (inactive)
11,C=CCNC(=S)N/N=C(\C)c1ccc(OC)cc1,1.71% (inactive)
12,C/C(=N\NC(=S)Nc1ccc(C)cc1)c1cccc(N)c1,3.24% (inactive)
13,COc1ccccc1NC(=O)C/C(C)=N/NC(=O)c1ccccn1,12.6% (inactive)
14,CCCCCC(=O)N/N=C(\C)c1ccccn1,5.83% (inactive)
15,C/C(Cc1ccccc1)=N\NC(=O)c1ccccn1,-7.02% (inactive)
16,C/C(=N\NC(=O)CCCNc1ccc(C)cc1)c1ccccn1,-0.81% (inactive)
17,C=CCNC(=S)N/N=C(\C)c1cccnc1,1.12% (inactive)
18,CC1(C)Oc2ccc(C(=O)NC3CCCC3)cc2N(CC(=O)NC2CCCCC2)C1=O,-5.58% (inactive)
19,Cc1cc(C)nc(Nc2ccccc2Cl)n1,-3.84% (inactive)
20,CN(CC(=O)Nc1ccc2c(c1)OCO2)S(=O)(=O)c1ccc(F)cc1,0.79% (inactive)
21,Cc1cccc(NC(=S)Nc2ccccn2)c1,3.18% (inactive)
22,C/C(=N\NC(=S)Nc1cccc(C)c1)c1ccccc1,2.46% (inactive)
23,S=C(NCCc1ccccn1)Nc1cccc(Cl)c1,-6.8% (inactive)
24,S=C(NCc1ccccn1)Nc1cccc(Cl)c1,10.7% (inactive)
25,Cc1nc(-c2ccc(Cl)cc2)sc1C(=O)O,-5.39% (inactive)

row,SMILES,inhibition
1,O=C1COc2ccc(S(=O)(=O)N3CCN(c4ccccc4)CC3)cc2N1,6.48% (inactive)
2,CN(CC(=O)N1CCN(C2CCCCC2)CC1)S(=O)(=O)c1cccc2nsnc12,0.79% (inactive)
3,CC(Sc1nnc(-c2cccnc2)o1)C(=O)NC1CCCC1 (configuration not stated),-4.28% (inactive)
4,c1cnc2ccc(-c3ccc4ncccc4c3)cc2c1,2.05% (inactive)
5,Nc1ccc(N=Nc2ccccc2)cc1,10.5% (inactive)
6,Nc1ccc(N=Nc2ccc(N)cc2)cc1,-2.48% (inactive)
7,Nc1ccc2ncccc2c1,7.98% (inactive)
8,CC(=O)N(C)c1ccc(N=Nc2ccc3ncccc3c2)cc1,18.9% (inactive)
9,Cc1ccc2ncccc2c1,-1.21% (inactive)
10,CC(C)CN(C(=O)c1ccc(=O)n(C)n1)c1c(N)n(Cc2ccccc2)c(=O)[nH]c1=O,-3.79% (inactive)
11,COc1ccccc1NS(=O)(=O)c1cccc(NC(=O)c2cncc(Br)c2)c1,-6.77% (inactive)
12,COc1cccc(Oc2c(C)oc3c(CN4CCOCC4)c(O)ccc3c2=O)c1,8.63% (inactive)
13,Cn1c(N)c(C(=O)CSc2nc3ccccc3c(=O)n2Cc2ccccc2)c(=O)n(C)c1=O,10.1% (inactive)
14,Cc1ccc(CNC(=O)CCC2CCCN(Cc3c(C)nn(C(C)C)c3C)C2)o1 (configuration not stated),7.13% (inactive)
15,Cc1ccc(Cn2c(C(CO)Nc3nc(-c4ccc(Cl)c([N+](=O)[O-])c4)cs3)nc3ccccc32)cc1 (configuration not stated),1.74% (inactive)
16,O=C(Cc1cccs1)Nc1nnc(SCC(=O)NC2CCCCC2)s1,3.29% (inactive)
17,C=CCNc1cc(C(F)(F)F)nc(-c2ccccn2)n1,-12.7% (inactive)
18,C=CCNc1nc(-c2ccccc2)c(C(=O)OCC)cc1C#N,10.4% (inactive)
19,Oc1ccccc1-c1nc(NC2CCCC2)c2ccccc2n1,-9.82% (inactive)
20,CCN(CC)c1nc(-c2ccccn2)nc(-c2ccccc2)c1C#N,2.62% (inactive)
21,CC(C)Nc1nc(-c2ccccc2)nnc1-c1ccccc1,-7.91% (inactive)
22,CC(C)Nc1nc(-c2ccccn2)nc(-c2ccccc2)c1C#N,1.07% (inactive)
23,c1ccc(-c2nc(NC3CCCC3)c3ccccc3n2)cc1,-1.14% (inactive)
24,Cc1nnc(-c2ccccc2)nc1N(C)C,-13.6% (inactive)
25,CC(C)c1ccc(NC(=S)Nc2ccc3[nH]c(=O)[nH]c3c2)cc1,1.94% (inactive)

row,SMILES,inhibition
1,Cc1ccc(S(=O)(=O)N2CCOCC2)cc1NS(=O)(=O)c1ccc(F)c(F)c1,-3.51% (inactive)
2,Cc1c(C(=O)Nc2ccccc2)c2cc(O)ccc2n1Cc1ccccc1,-3.07% (inactive)
3,O=C1CCCN1CCC1CCN(C2CC(=O)N(Cc3ccc(N4CCCC4=O)cc3)C2=O)CC1 (configuration not stated),18.3% (inactive)
4,COc1ccc(OC)c(C(=O)CN2CCN(S(=O)(=O)c3ccc(Br)cc3)CC2)c1,0.97% (inactive)
5,NC(=O)c1nsc(C(=O)N(c2ccc(F)cc2)C(C(=O)NC2CCCC2)c2ccncc2)c1N (configuration not stated),7.29% (inactive)
6,CC1CCC2(CC1)C(Nc1cccc(Cl)c1)=NC(=S)N2CC#N (configuration not stated),11.2% (inactive)
7,NC(=O)c1c(NC(=O)Cn2nc(C(=O)O)c3ccccc3c2=O)sc2c1CCC2,0.19% (inactive)
8,CCOC(=O)c1c(NC(=O)CSc2nncn2C)sc(C)c1C,-1.87% (inactive)
9,COc1ccc(Oc2nc(-c3ccccn3)ncc2OC)cc1,7.31% (inactive)
10,COc1cnc(-c2ccccn2)nc1Oc1ccccc1,10.4% (inactive)
11,Cc1nc2c(C)cccc2c2c1COC2,-0.38% (inactive)
12,CCOC(=O)c1sc(NC(=O)CSc2nc3c(cc2C#N)CCCCC3)c(C#N)c1C,0.28% (inactive)
13,Cc1c(NC(=O)c2ccc(C(=O)Nc3c(C)n(C)n(-c4ccccc4)c3=O)cc2)c(=O)n(-c2ccccc2)n1C,11.8% (inactive)
14,CCCCC[C@H]1CN(C2CCCCC2)C(=O)[C@@H]1CC(=O)NCc1ccccc1,-4.52% (inactive)
15,Cc1ccc2[nH]c3nc(N/N=C/c4cccc(O)c4)nnc3c2c1,5.99% (inactive)
16,Cc1ccc2[nH]c3nc(SCC#N)nnc3c2c1,3.03% (inactive)
17,Cc1ccc(C)c(N(C)S(=O)(=O)c2ccc3[nH]cc(C(=O)NCCN4CCOCC4)c(=O)c3c2)c1,13.2% (inactive)
18,CCCCNc1nc(N)ncc1[N+](=O)[O-],-2.32% (inactive)
19,[O-][N+]1=c2ccc(Nc3ccccc3)cc2=NC12CCCCC2,16.6% (inactive)
20,O=[N+]([O-])c1ccc2c(c1N1CCCCC1)=NC1(CCCCC1)[N+]=2[O-],-7.13% (inactive)
21,CCCCNc1c([N+](=O)[O-])cc(C(=O)O)cc1[N+](=O)[O-],25.7% (inactive)
22,Cc1noc(C)c1S(=O)(=O)N1CCC(C(=O)O)CC1,-5.05% (inactive)

# From PubChem BioAssay AID504329 (Southern Research Specialized Biocontainment Screening …, 2011)
